# Screens as filed in PubChem BioAssay.
# Most compounds without a hit are left out; they make up all but 18% or so of the library.
# IL1B secr inh = blocks inflammasome-driven IL-1 beta release; activity change, % at 57.5 µM; THP-1 LPS/ATP IL-1B secretion, AlphaLISA, 16 h; hits give low values; hit rate 4.7% among 360,000; in the data active means activity change below about -50%; inconclusive means mostly about -30% to -49%; further: on the % scale 0 is the no-effect control and ±100 the full control effect
#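 Secreted IL-1B measured by AlphaLISA bead assay after 16 h compound exposure of THP-1 cells; compounds (final up to 57.5 uM) added 1 h before LPS (250 ng/mL) and ATP (1.25 mM) stimulation; lower signal means less secretion.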
# HepG2 tox = kills HepG2 cells in TGF-b inhibitor counter-screen; HepG2 CAGA-GFP viability, ATP luminescence, 18 h; Potency, µM (series often up to 46.1 µM), without a hit: at the highest dose activity change, negative = cytotoxicity, actives largely listed as cytotoxic; hit rate 0.76% among 410,000; further: potency means the concentration at half of the fitted maximal effect
#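 HepG2 CAGA-GFP cells (1000/well, DMEM with 1% FBS) received compound, then TGF-beta at 500 pg/mL final, and were incubated 18 hours at 37 degrees C. Viability was read by CellTiter-Glo luminescence. Media-only wells were set as complete cell-killing and DMSO as no toxicity.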
# TDP1 cell CPT = DT40-hTDP1 cell growth loss with CPT | chicken DT40 Tdp1-/-;hTDP1 cells + 20 nM CPT, ATP luminescence, 48 h | Potency, µM (doses to about 46.2 µM), for the others: at the top dose activity change, negative = growth inhibition, usual class: inhibitors | hit rate 12% among 420,000 | AID 686979; further: potency means the concentration at half of the fitted maximal effect; on the % scale 0 is the no-effect control and ±100 the full control effect; nearly all actives have a fitted effect of over 55% in size
#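 Cell growth measured by CellTiter-Glo luminescence after a minimum 48 h, 37 C compound exposure with 20 nM CPT in Tdp1-knockout DT40 cells stably expressing hTDP1, seeded 400/well; qHTS titration format.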
# DT40 TDP1 no CPT = qHTS for Inhibitors of human tyrosyl-DNA phosphodiesterase 1 (TDP1): qHTS in cells in absence of CPT. DT40 Tdp1-/- hTDP1 cells, no CPT, ATP luminescence, 48 h. Potency, µM (titrated, usually from 46.2 µM), for the others: top-dose activity change, negative = growth inhibition, actives largely listed as inhibitors. hit rate 15% among 420,000. AID 686978, 2013; further: potency means the concentration at half of the fitted maximal effect; on the % scale 0 is the no-effect control and ±100 the full control effect; nearly all actives have a fitted effect of over 55% in size
#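 Luminescent ATP content (CellTiter-Glo) served as the growth readout. Knockout chicken DT40 cells expressing human TDP1 were exposed to compounds without camptothecin for a minimum 48 hr at 37 °C.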
# TDP1 inh = inhibitors of human tyrosyl-DNA phosphodiesterase TDP1; recombinant TDP1, AlphaScreen DNA substrate cleavage; Potency, µM (highest dose often 130 µM), for inactives: at the top dose activity change, negative = inhibition, actives largely listed as inhibitors; hit rate 0.28% among 350,000; AID 485290; further: potency means the concentration at half of the fitted maximal effect; on the % scale 0 is the no-effect control and ±100 the full control effect; nearly all actives have a fitted effect of over 40% in size
# Target sequence (Q9NUW8 whole entry, looked up): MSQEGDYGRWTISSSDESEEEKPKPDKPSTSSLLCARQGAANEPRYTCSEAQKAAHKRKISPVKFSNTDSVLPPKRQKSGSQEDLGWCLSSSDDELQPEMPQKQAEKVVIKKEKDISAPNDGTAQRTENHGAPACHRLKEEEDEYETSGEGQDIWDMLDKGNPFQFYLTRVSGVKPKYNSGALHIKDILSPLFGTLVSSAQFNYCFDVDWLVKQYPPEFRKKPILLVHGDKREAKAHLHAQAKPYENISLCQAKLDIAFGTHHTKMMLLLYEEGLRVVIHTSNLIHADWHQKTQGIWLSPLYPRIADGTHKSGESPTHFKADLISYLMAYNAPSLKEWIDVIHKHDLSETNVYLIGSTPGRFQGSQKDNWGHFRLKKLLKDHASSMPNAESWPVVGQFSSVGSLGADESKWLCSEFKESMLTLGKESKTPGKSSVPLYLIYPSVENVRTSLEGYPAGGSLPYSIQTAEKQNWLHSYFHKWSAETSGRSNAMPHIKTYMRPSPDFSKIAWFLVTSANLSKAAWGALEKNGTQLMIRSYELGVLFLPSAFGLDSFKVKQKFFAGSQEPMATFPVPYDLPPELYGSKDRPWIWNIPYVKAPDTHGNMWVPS
#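 Steps: enzyme plus compound, 15 min RT; add biotin/phosphotyrosine-FITC oligonucleotide (15 nM final), react 5 min; add donor/acceptor beads (10 ug/ml final), 10 min; read AlphaScreen. Tdp1 at 1 nM final.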
# TGFb SMAD3 inh = inhibitors of TGF-b signaling; HepG2 CAGA-GFP TGF-b/SMAD3 reporter, GFP fluorescence, 18 h; TGF-beta stimulated, 500 pg/mL final; hit rate 1.2% among 410,000; AID 588855; Potency, µM (titrated, usually from 46.1 µM), for inactives: at the top dose activity, negative = inhibition, usual class: inhibitors; further: potency means the concentration at half of the fitted maximal effect; on the % scale 0 is the no-effect control and ±100 the full control effect; nearly all actives have a fitted effect of over 65% in size
#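 Inhibition was scored as loss of TGF-beta-induced (500 pg/mL final, 18 hours, 37 degrees C) GFP in HEPG2 cells carrying a CAGA-GFP reporter, in DMEM with 1% FBS. Well GFP was summed per cell; Activity was normalised to unstimulated and stimulated DMSO wells, then concentration-response fitting.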
# Starred values were filed as active, the others as inactive; ? = inconclusive; . = not tested or not shown; [ ] = another dose, or the depositor's remark. Unless noted, the call rests on the fitted dose curve; in most records, active means well fitted curve in the direction sought with a large enough effect; inconclusive means small, poorly fitted or top-dose-only effect, or another doubt; inactive means no such curve, though single readings can be large; an effect the other way counts as inactive or inconclusive.
SMILES,IL1B secr inh,HepG2 tox,TDP1 cell CPT,DT40 TDP1 no CPT,TDP1 inh,TGFb SMAD3 inh
COc1ccc(-c2nnc(SCc3cc(=O)c4cc(C)cc(C)c4[nH]3)n2C)cc1,.,-29%,23µM*,18µM*,8%,?
CCc1nc2ccc(C(=O)Nc3cccc(NS(C)(=O)=O)c3)cn2c1N(CC)CCOC,15,1%,?,?,.,16%
COC(=O)c1ccc(C23CC4(C2)[C@H](CN(Cc2ccc(C(F)(F)F)cc2)[C@@H]4c2ccccc2)C3c2ccccc2)cc1 (stereo partly specified),24,-9%,7.3µM*,4.1µM*,13%,1%
Clc1ccc(-n2ncc3c(NC4CCCC4)ncnc32)cc1,.,4%,16µM*,16µM*,3%,18%
O=C(/C=C/c1nc2ccccc2s1)N1CCCCCC1,-21,-14%,-1%,?,2%,6%
COC(=O)c1c(-c2ccc(OC)c(OC)c2)csc1N,16,11%,-20%,-18%,-4%,-5%
CCNC(=S)N/N=C/c1ccc(OCC(=O)Nc2ccc(OC)cc2)c(OC)c1,-2,-5%,?,?,6%,-15%
COc1ccc(-c2cc(=O)oc3cc(OCC(C)=O)ccc23)cc1,-1,34%,-24%,-24%,3%,?
c1ccc(Sc2nc(N3CCCCC3)nc(N3CCCCC3)n2)nc1,23,-26%,?,18µM*,-6%,?
O=S(=O)(CCNCc1ccco1)NC1CCCCC1,12,-1%,-8%,-5%,.,-6%
CC(C)NC(=O)c1ccc(-c2ccccc2C(F)(F)F)o1,?,-42%,-21%,-15%,0%,-3%
CC(C)(C)C(=O)Nc1ccc(Sc2ccc([N+](=O)[O-])cc2)cc1,-9,-11%,8.2µM*,7.3µM*,8%,?
O=c1cc(-c2ccc(O)cc2)oc2cccc(O)c12,.,.,30µM*,30µM*,-5%[56.1 µM],.
Cc1ccc(C)c(Cn2c(SCC(=O)NCc3ccccc3)nc3ccccc32)c1,.,-45%,?,18µM*,-1%,?
COc1ccc(/C=C\c2onc(C)c2S(=O)(=O)N2CCC(C(=O)Nc3cccc(Cl)c3)CC2)cc1,.,-35%,6.5µM*,9.2µM*,5%,?
CCOc1ccc(-n2nc3ccc(N)cc3n2)cc1,1,-6%,-18%,?,.,3%
CC(=O)Nc1ccc(C2=NNC(=Nc3cccc(S(=O)(=O)N(C)C)c3)SC2)cc1,-79*,-23%,6.5µM*,5.8µM*,5%,10µM*
CCOc1ccc2[nH]c3ncccc3c(=O)c2c1,-60*,-5%,4%,?,.,0%
CC1COC(C)(CC(=O)NN2C(=O)c3ccccc3C2=O)O1 (stereo unspecified),2,13%,9%,2%,0%,5%
COc1ccc(-c2nnc3ccc(SCC(=O)N4CCCCCC4)nn23)cc1OC,-65*,-2%,-29%,?,3%,5%
COc1cc(CNCc2cc3cc(C)ccc3nc2-c2ccc(F)cc2)cc(OC)c1OC,.,.,-13%[9.04 µM],-14%,.,.
O=C(NCC1CCCO1)C(c1cccs1)N(Cc1cccs1)C(=O)c1ccc(-c2ccccc2)[nH]1 (stereo unspecified),?,4%,13µM*,?,8%,-10%
CCOC(=O)C1CCN(c2cc3c(cc2NC(=O)c2ccc(OC)c(OC)c2)n(C)c(=O)n3C)CC1,9,-9%,9.2µM*,5.8µM*,2%,9%
